Reference: PubChem BioAssay (NCI)
About 83,000 compounds went through this panel and 20% of them were active in at least one assay; those are over-represented in the sample as a whole.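 Compound tested at a single concentration for 48 hours in 96-well plates; a percent growth value below 10 was scored as active.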 Active and inactive are the calls of the source.

test system: SN12C renal; assay: NCI-60 one-dose screen, 48 h (100 = growth as untreated, 0 = no growth, -100 = all killed); conditions: 10 µM
Procedure: Growth inhibition of the SN12C human tumor cell line is measured as a screen for anti-cancer activity. Cells are grown in 96 well plates and exposed to the test compound for 48 hours. Compounds are tested at a single concentration, which is 10^-5 M for most compounds. The reported endpoint is percent growth (GI% or GIPRCNT), where numbers from 0 - 100% represent growth inhibition, and numbers from -100% - 0 represent cell death. For example, a value of 40 represents 60% growth inhibition. A value of 0 means no net growth occurred over the course of the experiment. A value of -40 indicates 40% of cells at the beginning of the experiment died by the end of the experiment. A value of -100 means all cells are dead at the end of the experiment.
NCI-60 Human Tumor Cell Lines Screen was performed using the standard one-dose NCI protocol, which is described in more detail at https://dtp.cancer.gov/discovery_development/nci-60/default.htm.
Compounds with GIPRCNT values below 10 were considered active. Activity score was based on GIPRCNT using the following formula: […]
Score is 0 for GIPRCNT values of 100 or above, 50 for GIPRCNT values of 0, and 100 for GIPRCNT values of -100.

Compound	growth
Cc1ccc(CSc2nc(Cl)c(C#N)c(-c3ccc(F)cc3)n2)cc1	70.2% (inactive)
COc1ccc([C@H]2C(C(=O)c3ccc(Cl)cc3)C3(N[C@@H]2c2ccccc2)C(=O)Nc2ccc(Cl)cc23)cc1 (stereo not given in full)	-86.5% (active)
O=C1NC(=NC23CC4CC(CC(C4)C2)C3)N/C1=C\c1ccc2ncsc2c1	8.93% (active)
CCOC(=O)C1=C(N)N(c2ccc(Cl)cc2)C2=C(C(=O)CC(C)(C)C2)C1c1ccc(N2CCOCC2)cc1 (stereo not given)	97.7% (inactive)
Cc1cccc(NC(=O)CSc2nc3ccc(F)cc3c(=O)n2-c2ccc(Cl)cc2)c1C	64.1% (inactive)
CC1(C)CC[C@]2(C(=O)O)CC[C@]3(C)C(=CC[C@@H]4[C@@]5(C)C/C(=C/c6ccncc6)[C@H](O)C(C)(C)[C@@H]5CC[C@]43C)[C@@H]2C1	55% (inactive)
COC1=C[C@@]23CCC(=O)N2CCc2cc4c(cc2[C@H]3[C@H]1OC(=O)C(C)(C)O)OCO4	96.5% (inactive)
CC1=C(C(=O)OC(C)C)C(c2ccc(O)cc2)NC(=S)N1 (stereo not given)	105% (inactive)
COc1ccc(N2N=C(c3ccc4c(c3)OCCO4)CC2c2cccc(NC(=O)CCCNS(=O)(=O)c3ccc(F)cc3)c2)cc1 (stereo not given)	74.8% (inactive)
COc1ccc(-c2ccc(/C=N/NC(=O)c3[nH]c4ccc(Br)cc4c3-c3ccccc3)o2)cc1	35% (inactive)
COc1cc(NC(=O)CSc2nnc(-c3ccc4nc(-c5ccc(Cl)cc5)[nH]c4c3)o2)cc(OC)c1OC	70.2% (inactive)
COc1ccc2[nH]c(O)c(N=NC(=O)c3cc(-c4ccc(C)cc4)nc4ccccc34)c2c1	92.1% (inactive)
O=C(c1ccc(Cl)cc1)C1[C@H](c2ccc(Br)cc2)[C@@H](c2ccccc2)NC12C(=O)Nc1ccc(Cl)cc12 (stereo not given in full)	-92.5% (active)
Cc1ccc(S(=O)(=O)c2nc(-c3ccccc3)oc2S(=O)(=O)CC(=O)N2CCCC2)cc1	-85% (active)
Cc1ccc2nc(COc3ccc(C(=O)NNC(=S)NCCc4ccccc4)cc3)[nH]c2c1	77.3% (inactive)
CN1CCN(c2ccc(Nc3nc(N4CCN(S(=O)(=O)c5ccc(F)cc5)CC4)c4sccc4n3)cc2)CC1	-86.4% (active)
COc1ccc(/C(C)=N/N=C2C(=O)N(C)c3ccc(Br)cc32)cc1S(N)(=O)=O	68.7% (inactive)
CCNCCCn1c2c(c3cc(OC)c(OC)cc3c1=O)C(=O)c1cc3c(nc1-2)OCO3	-89.2% (active)
CC(C)(C)c1ccc(NCc2cn(-c3ccc(C(=O)O)cc3)nc2-c2ccc(C#N)cc2)cc1	16.1% (inactive)
Nc1nc(-c2ccccc2)cc(-c2cc3ccccc3nc2Cl)n1	83% (inactive)

Compound	growth
COc1ccc(C(=O)CSc2nnc(-c3c[nH]c4ccccc34)n2-c2ccccc2)cc1	44.4% (inactive)
CCOC(=O)C1=C(N)N(c2ccccc2)C2=C(C(=O)CC(C)(C)C2)C1c1ccccc1OC (stereo not given)	92.6% (inactive)
O=c1oc2ccccc2cc1-c1csc(N=Nc2c(O)[nH]c3ccc(Br)cc23)n1	85.3% (inactive)
COc1cccc(-c2nn(-c3ccccc3)cc2-c2ccnc(NCCCNC(=O)Nc3ccc(F)cc3)c2)c1	23.6% (inactive)
COc1ccccc1C(=O)NNC(=O)CSc1nc2c(c(=O)[nH]1)CCCC2	102% (inactive)
Cc1ccc(/C(N)=N/c2sc(-c3ccccc3)nc2-c2ccccc2)cc1	77.8% (inactive)
O=C1Nc2cc(Cl)ccc2/C1=C/c1cccc(OCc2ccc(Br)cc2F)c1	17.6% (inactive)
CN1CCN(c2ccc(Nc3nc(NCCCNC(=O)c4ccc(F)cc4)c4sccc4n3)cc2)CC1	78.8% (inactive)
C/C(=N\N=C\c1ccc(Cl)c([N+](=O)[O-])c1)c1ccc2c(c1)Nc1ccccc1S2	37.2% (inactive)
CC(C)CCSc1nc(NC2CC2)c(C#N)c(-c2ccc(C(C)C)cc2)n1	106% (inactive)
Nc1nc(Nc2ccc(Cl)cc2)n(Cc2cccc(Br)c2)n1	-28.5% (active)
COc1cc2c3c(n(CCCNC(C)C)c(=O)c2cc1OC)-c1nc2c(cc1C3=O)OCO2	-88.9% (active)
COC(=O)c1c(C(=O)OC)c2n(c1C)[C@@H]([C@@H](C)[C@H]1CC[C@H]3[C@@H]4CCC5=CC(=O)CC[C@]5(C)[C@H]4CC[C@]13C)SC2	58% (inactive)
Cc1ccc(C(=O)CSc2nnc(-c3c[nH]c4ccccc34)n2-c2ccccc2)cc1	24.9% (inactive)
Cc1noc2c(Cc3ccc([N+](=O)[O-])cc3)nn(CC(=O)N/N=C/c3ccc(Br)cc3)c(=O)c12	81% (inactive)
O=C(Nc1ccc(I)cc1F)c1cc(-c2ccc(F)cc2F)ccc1O	-4.86% (active)
Cn1cc(/C=N/Nc2cccc(Cl)n2)c2ccccc21	69.6% (inactive)
OCc1[nH]nc2cc(Nc3ncc4ccc(Br)c(OC5CCC(O)CC5)c4n3)ccc12 (stereo not given)	1.92% (active)
CN1C(=O)N(C)C2SC(N/N=C/c3ccc(F)cc3)=NC21 (stereo not given)	52.5% (inactive)
CCN1CCN(c2ccc(NC(=O)Nc3ccc(-c4cc(C(=O)NC)c5ncccc5n4)cc3)cc2C(F)(F)F)CC1	-96.5% (active)
